Screening results as filed in PubChem BioAssay.
An excerpt weighted towards active compounds, which were near 2.9% of everything screened.
MRP resist rev: MRP-mediated drug resistance reversal. 0.04% of 85,000 active. AID 602. differential viability (reversal), % at 10 µM. H69AR cells + 2 uM doxorubicin, CellTiter-Glo, 72 h;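 active = viability drop by adding the cancer drug above about 55%, with treated viability meeting a 40% cutoff, limit read from the data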;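 note: viability without doxorubicin minus viability with 2 µM doxorubicin for each compound; larger differential means the compound sensitizes cells more to doxorubicin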
ERa coact pot: ER-alpha (human) coactivator binding potentiation | 1.3% of 86,000 active | coactivator binding (% of control), % at 25.6 µM | TR-FRET ERalpha-LBD/SRC-Cy5 coactivator binding, 2 h; 100 = basal binding, no effect | P03372; in the data active = activity above about 200%;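 note: binding measured in presence of low estradiol as agonist stimulus; 0% = peptide alone without receptor and 100% = receptor with peptide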
MRP-1 activ: MRP-1 activation; H69AR cells + doxorubicin, viability rescue, CellTiter-Glo; viability increase, % at 10 µM; 0.61% of 140,000 active; AID 799;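 active = viability gain under doxorubicin at or above a set limit, the compound median plus 3 SD, cut at about 4.7% in these data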;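 note: MRP-1 overexpressing cells given doxorubicin 25 µM after compound pretreatment; 18-22 h compound pretreatment then 72 h with doxorubicin before readout; 0% = doxorubicin-only wells and 100% = vehicle-treated cells without doxorubicin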
ERb SRC1 inh: blocks coactivator binding to human estrogen receptor beta; TR-FRET ER-beta LBD / SRC1-Cy5 peptide binding; receptor agonist-loaded with 1 µM estradiol; inhibition, % at 25.6 µM; 1.3% of 86,000 active; AID 633;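 active = compounds whose percent inhibition of the receptor-coactivator binding signal exceeds about 50% in the single-dose screen, limit read from the data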;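 note: 0% = receptor plus peptide wells without compound and 100% = peptide-only wells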
Target sequence (Q92731 whole entry, looked up, the tested form may be a part): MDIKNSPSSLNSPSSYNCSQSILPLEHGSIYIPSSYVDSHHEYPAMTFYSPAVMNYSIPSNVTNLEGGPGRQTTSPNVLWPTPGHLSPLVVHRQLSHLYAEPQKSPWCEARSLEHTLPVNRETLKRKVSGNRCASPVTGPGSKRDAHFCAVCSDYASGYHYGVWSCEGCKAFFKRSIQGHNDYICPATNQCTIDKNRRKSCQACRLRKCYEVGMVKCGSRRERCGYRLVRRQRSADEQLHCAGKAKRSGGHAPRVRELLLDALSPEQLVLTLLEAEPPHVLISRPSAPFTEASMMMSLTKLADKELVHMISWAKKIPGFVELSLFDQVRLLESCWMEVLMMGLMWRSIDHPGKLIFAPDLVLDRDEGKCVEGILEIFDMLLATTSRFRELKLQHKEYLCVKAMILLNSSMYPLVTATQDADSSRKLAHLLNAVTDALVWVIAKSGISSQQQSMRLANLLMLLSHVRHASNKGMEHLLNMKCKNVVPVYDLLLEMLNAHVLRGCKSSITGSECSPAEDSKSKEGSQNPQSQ
Smad3 inh: inhibitors of human Smad3 transcription factor binding; inhibition, % at 25 µM; AID 630; P84022; TR-FRET Smad3/Dy647-FoxH1 peptide binding, europium anti-His; 0.29% of 88,000 active;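 active = compounds that reduce the energy-transfer binding signal between the protein and its labelled peptide by more than half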;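 note: 0% = Smad3 plus labelled peptide maximal FRET and 100% = peptide-only background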
ERa SRC1 inh: blocks coactivator binding to human estrogen receptor alpha | P03372 | TR-FRET ER-alpha LBD / SRC-1 peptide, estradiol-bound | AID 629 | 1.7% of 86,000 active | inhibition, % at 25.6 µM; in the data active = inhibition above about 50%;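 note: 0% = receptor plus peptide control and 100% = peptide only without receptor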
Starred values were filed as active, the others as inactive; . = not tested or not shown; [ ] = remark or other dose.

SMILES | MRP resist rev | ERa coact pot | MRP-1 activ | ERb SRC1 inh | Smad3 inh | ERa SRC1 inh
C[N+](C)(C)[C@H](Cc1c[nH]c(=S)[nH]1)C(=O)O | . | . | . | . | -8 | .
[Cu].c1ccc2c(c1)-c1nc-2nc2[n-]c(nc3nc(nc4[n-]c(n1)c1ccccc41)-c1ccccc1-3)c1ccccc21 | . | . | . | . | -8 | .
CCOC(=O)C1CCCN(C(=O)c2cc(-c3ccc(C)cc3)on2)C1 (centres undefined) | 11 | 115 | 0 | -7 | 2 | 1
Oc1ccc(-c2cn3c(n2)SCC3)cc1O | -20 | 20 | 2 | 94*[fluorescence artefact?] | 19 | 75*[fluorescence artefact?]
COCCSc1nc2sc3c(c2c(=O)n1-c1ccccc1)CCN(C)C3 | -8 | 99 | -1 | 7 | -2 | -1
O=C(c1cc2ncc(Br)cn2n1)N1CCOCC1 | -4 | 36 | -1 | 58* | 9 | 49
CN1CCN(CCCNN)CC1 | . | . | . | . | 4 | .
CCOc1ccc2c(c1)c(N=O)c(O)n2C | . | . | 6.0* | . | . | .
O=C(Nc1cccc([N+](=O)[O-])c1)c1[nH]ncc1Cl | . | . | 6.1* | . | . | .
O=C(COC(=O)CCOc1ccccc1)NCc1ccco1 | 2 | 92 | -1 | 62*[fluorescence artefact?] | 16 | 70*
O=C(Nc1cccc(Cl)c1Cl)C1CCN(c2ncccn2)CC1 | -19 | 206* | -3 | -6 | 2 | -9
CCOC(=O)C1CCCN(C(=O)c2cc3ncc(Br)cn3n2)C1 (centres undefined) | 13 | 42 | -3 | 60*[fluorescence artefact?] | 9 | 57*
c1ccc2c(c1)-c1nc3ccccc3cc1[C@@H]2N1CCOCC1 | . | . | . | . | -9 | .
CCOc1ccc(Nc2oc(-c3ccccc3Cl)nc2C#N)cc1 | -23 | 23 | -2 | 31 | 15 | 71*
CSc1nc(SCCO)c2sc3nc(-c4ccco4)c4c(c3c2n1)CC(C)(C)OC4 | . | . | -1 | . | . | .
COc1ccc(NS(=O)(=O)c2ccc(SC)cc2)cc1 | -3 | 108 | -4 | 0 | -9 | 4
Cc1cc(C)c(C)c(C(=O)CSc2nnc(-c3ccc4[nH]c(C)c(C)c4c3)o2)c1C | 3 | 103 | -7 | -6 | -12 | -8
CCOC(=S)NC(=O)c1sc2ccccc2c1Cl | . | . | 8.5* | . | . | .
Cc1ccc(OCc2nnc(SCC(=O)Nc3sc(C)c(C)c3C#N)n2C)cc1 | 6 | 250* | -2 | 10 | 9 | 15
COc1ccc(C(=O)Nc2nc3cc(OC)c(OC)cc3c(=O)[nH]2)cc1 | -2 | 434* | -1 | 22 | 21 | 9
c1ccc(-n2ncc3c(N4CCN(c5ccccn5)CC4)nc(N4CCCCC4)nc32)cc1 | 0 | 114 | . | 6 | 6 | -11
O=C(c1ccc(N2CCN(CCO)CC2)nc1)N1CCOCC1 | . | . | -1 | . | . | .
COCc1cc(=O)n2c(-c3ccc(C)cc3)n[nH]c2n1 | -17 | 55 | -1 | 60* | 1 | 45
Clc1ccc2nc(CSc3nnc(-c4c[nH]c5ccccc45)o3)cn2c1 | 16 | 261*[fluorescence artefact?] | . | 42 | 11 | 31
NCCNC(=S)S | . | . | . | . | 57* | .
SMILES | MRP resist rev | ERa coact pot | MRP-1 activ | ERb SRC1 inh | Smad3 inh | ERa SRC1 inh
CC(C)n1c(-c2ccco2)csc1=Nc1cccnc1 | 0 | 87 | -1 | 1 | 6 | 2
Cc1cccc(CC2S/C(=N/c3ccccn3)NC2=O)c1 (centres undefined) | -11 | 127 | 10* | -19 | 10 | -15
CCOC(=O)Cc1csc(NC(=O)c2ccc(S(=O)(=O)N3CCCC3)cc2)n1 | 12 | 127 | -1 | -4 | 3 | 2
Cc1[nH]c2ccc(-c3nnc(SCC(=O)c4ccc(F)cc4)o3)cc2c1C | -25 | 126 | -5 | 55*[fluorescence artefact?] | -23 | 65*[fluorescence artefact?]
O=S(=O)(c1ccccc1)N1CN2CN(C1)CN(S(=O)(=O)c1ccccc1)C2 | . | . | . | . | 4 | .
COc1ccc2nc3oc(C(=O)Nc4ccc(OC)c(OC)c4)cc3cc2c1 | -4 | 108 | 1 | 41 | 42 | 63*[fluorescence artefact?]
CN1CCN(c2ccc(NC(=O)COc3ccccc3Cl)cc2)CC1 | -5 | 28 | 0 | 72*[fluorescence artefact?] | 3 | 57*[fluorescence artefact?]
COc1cc(S(=O)(=O)NC(C)C)ccc1Cl | 11 | 89 | -1 | 2 | 6 | 65*[fluorescence artefact?]
Cc1ccc(S(=O)(=O)c2c(N)n(Cc3ccco3)c3nc4ccccc4nc23)cc1 | 12 | 198 | -2 | 16 | -6 | 10
CS(=O)(=O)NCC(c1ccco1)N1CCN(c2ccc(F)cc2)CC1 (centres undefined) | . | . | 1 | . | . | .
CCN(CC)C(=O)CSc1ncnc2c(-c3cccs3)nsc12 | -12 | 177 | -6 | 51*[fluorescence artefact?] | 14 | 51*[fluorescence artefact?]
O=C(CSc1nnc(-c2ccco2)n1Cc1ccccc1)NC(=O)NCc1ccccc1 | 31 | 109 | -1 | -8 | -2 | -2
Cc1ccc2cc(CCNS(=O)(=O)c3ccc(F)cc3)c(=O)[nH]c2c1 | 17 | 216* | 1 | -3 | 4 | 3
COC(=O)c1ccc(-c2n[nH]c(=O)c3ccccc23)cc1 | -1 | 296*[fluorescence artefact?] | -2 | -2 | 1 | 1
Cc1ccc(-n2ncc3c(=O)[nH]c(SCC(=O)N4CCN(c5ccccc5)CC4)nc32)cc1 | -19 | 151 | -3 | 53*[fluorescence artefact?] | -3 | 21
NC(=O)/N=C(\N)NC(=O)c1ccccc1 | . | . | . | . | 4 | .
Cc1ccccc1NC(=O)/C(=C/c1ccco1)c1ccccc1 | -35 | 80 | 0 | -12 | 1 | 6
COc1nc2ccc(C)cc2cc1-c1noc(-c2ccccc2)n1 | . | . | -2 | . | . | .
Cn1c(SCC(=O)n2c3c(c4ccccc42)CCCC3)nnc1-c1ccccc1 | 17 | 190 | -1 | -3 | -4 | 10
Cc1ccc(C)c(-n2nnnc2SCC(=O)c2ccc3c(c2)NC(=O)CO3)c1 | 5 | 232*[fluorescence artefact?] | 0 | 2 | -5 | 20
N#Cc1cc2c(nc1SCC(O)CS(=O)(=O)Cc1ccccc1)CCCC2 (centres undefined) | -5 | 99 | -2 | 7 | 3 | -10
[N-]=[N+]=N[C@@H]1[C@@H](O)[C@H](CO)O[C@@H]1n1cnc2c(N)ncnc21 | . | . | . | . | 8 | .
Cc1ccc(-c2nc(NC(=O)CSc3nnc4scc(-c5ccccc5)n34)ns2)cc1 | -10 | 203*[fluorescence artefact?] | . | -4 | -8 | 24
COC(=O)c1ccc(Oc2nc(C(N)=O)cc(-c3ccccc3)n2)cc1 | -13 | 264*[fluorescence artefact?] | -3 | 20 | 5 | 47
O=C(CSc1nccc(-c2ccc(Br)cc2)n1)NCCc1ccccc1 | . | . | 0 | . | . | .
c1ccc2cc(-c3cc(-c4cc(-c5ccc6ccccc6c5)on4)no3)ccc2c1 | . | . | . | . | 6 | .
CCC1(C)Cc2c(sc3nnn(CC(=O)Nc4cccc5ccccc45)c(=O)c23)CO1 (centres undefined) | . | . | -4 | . | . | .
